Activity calls are given as the source filed them. Unless noted, how the calls were made is not given here.

The subject of test [1] is Wnt5a (protein binding on small-molecule microarray). In words: Wnt5a binders on small-molecule microarray, primary screen, biophysical, 635/667 nm fluorescence (AID 1142).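 Further: fluorescence read at 667 nm with signal to noise per printed feature.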 Conditions: 635 nm fluorescence, higher = more signal.
The nature of test [2]: cell viability in Huh7 cells, primary screen, cytotoxicity control for HCV replication inhibitor project, CellTiter-Glo luminescence, basal, 48 h (AID 1143).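 Further: Huh7 hepatoma cells carrying a hepatitis C replication reporter with no stimulus; test concentration not given here.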 Conditions: Huh7 HCV replicon, higher = more signal, called active from +8 up or from −8 down. Background: In ATP-based viability assays light output follows the ATP content of the culture.
Test [3] in a line: P. aeruginosa biofilm formation inhibitors, primary screen, PAO1 strain, BacTiter-Glo luminescence, LB-PBS (AID 1144). The following applies: 12 h, higher = more signal.
Test [4] is described as follows: CREB reporter modulators without forskolin, primary screen, cell-based, PC12, CRE-LacZ reporter, unstimulated (AID 1145). Conditions: no forskolin, luminescence, 4.5 h, higher = more signal, called active from +8 up or from −8 down.
Test [5] is described as follows: CREB reporter modulators under forskolin, primary screen, cell-based, PC12, CRE-LacZ reporter, forskolin-stimulated (AID 1146).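 Further: PC12 cells with 6xCRE LacZ reporter stimulated by forskolin 10 µM; beta-galactosidase reporter signal reflecting CREB driven transcription.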 The following applies: luminescence, 4.5 h, higher = more signal, called active from +8 up or from −8 down.
For test [6], the target named is Streptavidin (Streptomyces avidinii) (UniProt P22629). In words: streptavidin binders on small-molecule microarray, primary screen, artefact control for SMM compound annotation, biophysical, 635/667 nm fluorescence (AID 1147).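 Further: signal reflects streptavidin binding to arrayed compounds as a control protein.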 The following applies: streptavidin binding, higher = more signal.
Chain of Streptavidin (Streptomyces avidinii) (P22629 whole entry, looked up): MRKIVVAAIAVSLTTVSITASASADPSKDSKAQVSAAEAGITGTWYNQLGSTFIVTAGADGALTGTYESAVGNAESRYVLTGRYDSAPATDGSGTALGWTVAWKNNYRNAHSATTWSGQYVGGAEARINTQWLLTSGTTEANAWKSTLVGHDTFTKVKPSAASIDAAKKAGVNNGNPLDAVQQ
Test [7] can be described thus: small-molecule binders of probe aInhba, primary screen, biochemical, small-molecule microarray, 635/667 nm fluorescence (AID 1148).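 Further: score merges 667nm spot fluorescence with signal-to-noise for antibody binding to printed compounds.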 The following applies: higher = more signal.
Test [8] concerns the target Torsin-1A (Homo sapiens) (UniProt O14656). Kind of test: torsin A binders from cell lysate, primary screen, small-molecule microarray, wild-type, 635/667 nm (AID 1149). Conditions: COS7 hTOR1A-WT lysate, 635 nm fluorescence, higher = more signal.
Test [9] has the same target. Kind of test: small-molecule binders of mutant TOR1A in lysate, primary screen, cell lysate, small-molecule microarray, COS7 lysate, 635/667 nm fluorescence (AID 1150).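 Further: score pools 667 nm emission and signal to noise measuring lysate protein binding.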 The following applies: COS7 hTOR1A mutant lysate, 635 nm fluorescence, higher = more signal.
Test [10] has as its system Sonic hedgehog protein (Shh). In words: small-molecule binders of Shh protein, primary screen, biochemical, small-molecule microarray, 635/667 nm fluorescence (AID 1151).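 Further: Shh protein binding to compounds spotted on small-molecule microarray slides; score combines spot fluorescence intensity with signal-to-noise across triplicate slides.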 Conditions: small-molecule microarray binding, 635 nm fluorescence; higher = more signal.
Test [11] in a line: E. coli DRC41 culture turbidity changes, primary screen, E. coli filamentation inducer project, strain DRC41, OD650, 48 h (AID 1152).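 Further: E. coli MC1000 strain DRC41 lacking acrAB efflux pump and sulA.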 Conditions: E. coli DRC41 (acrAB sulA), higher = more signal, called active from +8 up or from −8 down.
A short description of test [12]: small-molecule binders of probe aLefty1, primary screen, biochemical, small-molecule microarray, 635/667 nm fluorescence (AID 1153).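 Further: score merges spot fluorescence with signal-to-noise ratio from the scanned slide images.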 The following applies: higher = more signal.
The nature of test [13]: PSAC antagonists in infected red cells, primary screen, cell-based, P. falciparum Indochina, OD700, 1 h (AID 1154). Conditions: P. falciparum Indochina infected RBC osmotic lysis, higher = more signal, called active from +8 up or from −8 down.
The nature of test [14]: PSAC antagonists in infected red cells, primary screen, cell-based, P. falciparum Indochina, OD700, 2 h (AID 1155).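 Further: lysis reports solute entry through the parasite surface anion channel PSAC; channel blockers reduce lysis of infected cells.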 Conditions: P. falciparum Indochina infected erythrocytes, osmotic lysis OD700; higher = more signal, called active from +8 up or from −8 down.
The nature of test [15]: osmotic lysis modulators in infected erythrocytes, primary screen, PSAC antagonist project, cell-based, P. falciparum Indochina, OD700, 3 h (AID 1156). Conditions: higher = more signal, called active from +8 up or from −8 down.
Test [16] can be described thus: PSAC antagonists in infected red cells, primary screen, cell-based, P. falciparum Indochina, OD700, 18 h (AID 1157). The following applies: P. falciparum Indochina infected erythrocytes, osmotic lysis OD700, 18 h; higher = more signal, called active from +8 up or from −8 down.
Test [17] can be described thus: modulators of S6 phosphorylation in cells, primary screen, cell-based, A549, cytoblot, luminescence, serum-stimulated (AID 1158).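 Further: serum-stimulated A549 lung adenocarcinoma cells; signal is phosphorylated S6 detected by cytoblot immunostaining with HRP secondary.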 The following applies: A549 phospho-S6 cytoblot, 5 h, higher = more signal.
For test [18], the target named is NADPH oxidase 2 (Homo sapiens) (UniProt P04839). In words: NOX2-dependent H2O2 signal modulators, primary screen, NOX inhibitor project, cell-based, HEK293-NOX2, PMA-stimulated, Amplex Red fluorescence (AID 1159). Further: test concentration not given here. Conditions: 45 min, higher = more signal, called active from +8 up or from −8 down.
Chain of NADPH oxidase 2 (Homo sapiens) (P04839 whole entry, looked up): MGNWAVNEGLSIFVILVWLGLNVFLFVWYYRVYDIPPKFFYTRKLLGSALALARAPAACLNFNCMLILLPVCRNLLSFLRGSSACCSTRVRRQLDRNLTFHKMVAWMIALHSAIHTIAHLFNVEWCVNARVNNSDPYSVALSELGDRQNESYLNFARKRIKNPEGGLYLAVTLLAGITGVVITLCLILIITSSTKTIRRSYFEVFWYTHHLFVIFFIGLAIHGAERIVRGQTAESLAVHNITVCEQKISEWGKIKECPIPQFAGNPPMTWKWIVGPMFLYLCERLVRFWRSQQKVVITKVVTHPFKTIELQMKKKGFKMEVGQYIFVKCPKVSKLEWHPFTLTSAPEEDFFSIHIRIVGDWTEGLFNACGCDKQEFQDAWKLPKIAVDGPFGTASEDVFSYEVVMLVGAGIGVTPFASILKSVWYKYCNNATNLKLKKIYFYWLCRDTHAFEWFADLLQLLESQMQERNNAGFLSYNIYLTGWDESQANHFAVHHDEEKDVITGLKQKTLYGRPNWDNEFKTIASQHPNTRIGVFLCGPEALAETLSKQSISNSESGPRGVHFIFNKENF
The target of test [19] is NADPH oxidase 4 (Homo sapiens) (UniProt Q9NPH5). Kind of test: NOX4-dependent H2O2 signal modulators, primary screen, NOX inhibitor project, cell-based, HEK293-NOX4, tetracycline-induced, Amplex Red fluorescence (AID 1160). The following applies: 45 min, higher = more signal, called active from +8 up or from −8 down.
Chain of NADPH oxidase 4 (Homo sapiens) (Q9NPH5 whole entry, looked up): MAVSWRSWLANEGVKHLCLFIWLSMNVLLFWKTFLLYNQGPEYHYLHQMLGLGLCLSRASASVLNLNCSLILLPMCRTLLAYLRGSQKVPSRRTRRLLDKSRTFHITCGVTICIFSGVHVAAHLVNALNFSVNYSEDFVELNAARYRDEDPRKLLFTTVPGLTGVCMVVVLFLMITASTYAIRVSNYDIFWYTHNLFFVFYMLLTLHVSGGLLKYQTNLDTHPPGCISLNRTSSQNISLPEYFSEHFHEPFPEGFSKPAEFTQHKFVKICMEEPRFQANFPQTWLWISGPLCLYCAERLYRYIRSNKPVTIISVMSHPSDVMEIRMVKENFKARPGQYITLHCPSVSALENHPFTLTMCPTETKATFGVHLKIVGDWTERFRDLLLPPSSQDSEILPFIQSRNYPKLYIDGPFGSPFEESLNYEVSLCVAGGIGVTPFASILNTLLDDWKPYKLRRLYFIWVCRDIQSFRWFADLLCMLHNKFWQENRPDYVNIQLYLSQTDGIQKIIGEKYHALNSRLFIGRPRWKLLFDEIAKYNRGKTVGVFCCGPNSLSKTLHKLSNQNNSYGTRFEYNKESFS
Test [20] concerns the target NADPH oxidase 5 (Homo sapiens) (UniProt Q96PH1). In words: NOX5-dependent H2O2 signal modulators, primary screen, NOX inhibitor project, cell-based, HEK293-NOX5, Amplex Red fluorescence (AID 1161). Conditions: HEK293-NOX5, ionomycin, 45 min, higher = more signal.

Chain of Torsin-1A (Homo sapiens) (O14656 whole entry, looked up): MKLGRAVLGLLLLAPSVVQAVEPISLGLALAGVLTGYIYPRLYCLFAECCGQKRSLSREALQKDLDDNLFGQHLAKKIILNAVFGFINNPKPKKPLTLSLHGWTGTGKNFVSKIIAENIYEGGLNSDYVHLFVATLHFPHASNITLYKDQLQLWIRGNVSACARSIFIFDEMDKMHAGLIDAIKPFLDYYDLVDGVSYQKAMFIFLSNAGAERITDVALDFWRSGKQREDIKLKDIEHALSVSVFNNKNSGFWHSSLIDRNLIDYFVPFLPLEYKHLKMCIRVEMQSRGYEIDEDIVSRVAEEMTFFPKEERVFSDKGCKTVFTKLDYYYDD
Chain of NADPH oxidase 5 (Homo sapiens) (Q96PH1 whole entry, looked up): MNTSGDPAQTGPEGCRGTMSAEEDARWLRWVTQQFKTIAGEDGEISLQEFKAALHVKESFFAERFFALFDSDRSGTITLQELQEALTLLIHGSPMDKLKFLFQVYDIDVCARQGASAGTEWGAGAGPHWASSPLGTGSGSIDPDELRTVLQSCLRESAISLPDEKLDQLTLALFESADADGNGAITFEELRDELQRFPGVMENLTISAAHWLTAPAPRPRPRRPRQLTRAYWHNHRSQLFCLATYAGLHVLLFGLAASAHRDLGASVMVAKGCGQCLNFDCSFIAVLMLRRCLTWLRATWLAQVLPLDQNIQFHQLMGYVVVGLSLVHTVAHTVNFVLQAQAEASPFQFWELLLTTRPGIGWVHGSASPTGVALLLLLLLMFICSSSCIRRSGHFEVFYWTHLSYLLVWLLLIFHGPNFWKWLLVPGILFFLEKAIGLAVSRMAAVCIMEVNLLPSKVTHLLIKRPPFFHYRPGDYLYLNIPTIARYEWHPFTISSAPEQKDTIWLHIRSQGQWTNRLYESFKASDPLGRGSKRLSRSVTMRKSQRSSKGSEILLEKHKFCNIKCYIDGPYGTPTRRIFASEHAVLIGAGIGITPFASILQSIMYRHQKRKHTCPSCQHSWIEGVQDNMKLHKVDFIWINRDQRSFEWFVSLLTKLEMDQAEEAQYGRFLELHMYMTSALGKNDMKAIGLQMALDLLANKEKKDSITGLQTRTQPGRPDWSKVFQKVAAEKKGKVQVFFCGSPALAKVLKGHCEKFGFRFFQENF

For `C[N+](C)(C)CCCCCCNC(=O)[C@@H]1C[C@@H]2C(=O)N3CCC[C@H]3C(=O)N2[C@@H]1c1cccc(OCCO)c1`, the composite z-score in [1] is -0.0544; in test [6], -1.05; in test [7] it was -0.0754; in the test with Torsin-1A (Homo sapiens) [8], -0.383; with Torsin-1A (Homo sapiens) [9], 0.624; in test [10], 2.25. Moreover, the composite z-score in test [12] was determined as 0.388. For the same compound, the z-score in [2] is -0.345 (inactive); in [3], -1.34 (inactive); in [4], -1.34 (inactive); in test [5] it was 0.27 (inactive); in [11], 0.733 (inactive); in test [13] it was 5.3 (inactive). Moreover, the z-score in test [14] is 0.679 (inactive); in test [15] it was 1.45 (inactive); in test [16], 0.277 (inactive); in test [17], 0.0239; in test [18] it was 0.15 (inactive); in [19], 0.982 (inactive). The compound further yielded a z-score in test [20] of 1.49.
Regarding `CCN1C(=O)[C@H]2[C@H]3[C@H](O)C=CC(=O)[C@@H]3CC[C@H]2C1=O`, the composite z-score in test [1] was 0.213; in [6], 0.232; in test [7], -0.0759; with Torsin-1A (Homo sapiens) [8], 0.0994; with Torsin-1A (Homo sapiens) [9] it was 0.546; in test [10] it was 0.62. In addition, in test [12], the composite z-score was -0.265. Moreover, the z-score in test [2] was 0.148 (inactive); in [3] it was 0.465 (inactive); in test [4], 0.342 (inactive); in [5], 0.069 (inactive); in test [11] it was -0.474 (inactive); in [13], -0.441 (inactive). Moreover, the z-score in [14] is -0.343 (inactive); in test [15], -0.795 (inactive); in [16], -0.21 (inactive); in [17] it was 0.176; in [18] it was 0.0244 (inactive); in test [19] it was -0.0152 (inactive). In addition, the z-score in test [20] was -0.204.
Regarding `CCOc1ccc(N2C(=O)/C(=C/C=C/c3ccccc3OC)S(=O)(=O)C2c2cccc([N+](=O)[O-])c2)cc1` (stereo not given), the composite z-score in [1] is -0.0676; in [6], 0.27; in test [7], -0.0596; with Torsin-1A (Homo sapiens) [8], 1.94; with Torsin-1A (Homo sapiens) [9], 0.184; in test [10], 0.37. For the same compound, the composite z-score in test [12] is -0.0193. Besides, the z-score in [2] is -4.29 (inactive); in test [3], -1.57 (inactive); in [4], 0.0026 (inactive); in [5] it was -1.2 (inactive); in test [11], 3.21 (inactive); in test [13], 1.03 (inactive). In addition, the z-score in test [14] is 0.282 (inactive); in [15], -1.1 (inactive); in test [16] it was -1.04 (inactive); in [17], 2.38; in test [18], 0.5 (inactive); in test [19], 0.389 (inactive). Besides, the z-score in [20] turned out to be 1.49.
Turning to `O=C1[C@H]2[C@H]3[C@H](O)[C@H](O)CC(=NOCc4ccccc4)[C@H]3CC[C@H]2C(=O)N1c1ccc(F)cc1F`, the composite z-score in test [1] was -0.0542; in [6], -0.899; in test [7], -0.536; with Torsin-1A (Homo sapiens) [8], -0.0184; in the test with Torsin-1A (Homo sapiens) [9], -0.013; in test [10], -0.311. Also, in [12], the composite z-score is -0.761. Besides, the z-score in [2] was -0.627 (inactive); in [3], -0.665 (inactive); in test [4], -0.926 (inactive); in test [5], -0.14 (inactive); in test [11], -0.139 (inactive); in [13] it was 9.01 (active). Moreover, the z-score in test [14] was 1.42 (inactive); in test [15] it was 0.155 (inactive); in test [16] it was -0.304 (inactive); in [17], -0.392; in test [18], -4.97 (inactive); in test [19] it was 0.187 (inactive). Further, in test [20], the z-score was -0.471.
In the case of `O=C1[C@H]2[C@H]3[C@H](O)[C@H](O)CC(=NOCc4ccccc4)[C@H]3CC[C@H]2C(=O)N1C[C@@H]1CCCO1`, the composite z-score in [1] is 0.171; in test [6] it was 0.295; in test [7], -0.0963; with Torsin-1A (Homo sapiens) [8], 0.95; with Torsin-1A (Homo sapiens) [9], 0.119; in test [10], 0.135. This compound also gave a composite z-score in test [12] of 0.0455. Besides, the z-score in [2] was -0.34 (inactive); in test [3] it was 0.282 (inactive); in test [4] it was -0.298 (inactive); in [5], -0.471 (inactive); in test [11], 0.144 (inactive); in [13], 5.97 (inactive). For the same compound, the z-score in test [14] was 0.673 (inactive); in test [15] it was -0.0092 (inactive); in test [16], 0.479 (inactive); in [17], 0.067; in [18], 0.421 (inactive); in [19] it was 0.511 (inactive). Moreover, the z-score in test [20] is -1.46.

Source of the values: PubChem BioAssay.
